E coli growth-1 – reduces bacterial viability in AddAB counter-screen; AID 449728; E. coli V3065 growth, OD600 absorbance, 18 h; 330,000 tested, 0.27% active; inhibition, % at 11.9 µM;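 active means inhibition above the campaign's mean inhibition across all tested compounds plus 3 SD, cut at about 9.9% in these data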;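 further: uninfected addAB+ strain grown without phage in ampicillin broth; 0% = DMSO wells and 100% = ciprofloxacin 0.95 µg/ml wells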
E coli growth-2 – blocks Escherichia coli growth | OD600, 23 h; hits give low values | OD600 absorbance (test concentration not listed) | 330,000 tested, 0.21% active | AID 1053175;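 active means OD600 absorbance below the run mean of sample wells minus 3.6 SD, in any replicate, cut at about 0.56 in these data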
Tat transport – inhibitors of E. coli Tat protein transport | E. coli MC4100 TorA-mCherry Tat export, fluorescence | inhibition, % at 10 µM | 340,000 tested, 0.036% active | AID 488895;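 active means mean replicate inhibition at least 50% and at least half of replicates individually reaching 50%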;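 further: exported cargo escapes ClpAP degradation while cytoplasmic cargo is degraded and loses fluorescence; 0% = median of neutral control wells and 100% = median of NaSCN control wells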
AddAB inh – less growth of phage-infected E. coli with AddAB | E. coli expressing H. pylori AddAB, absorbance growth | inhibition, % at 11.9 µM | 330,000 tested, 0.29% active | AID 435030; in the data active means inhibition above about 12%;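 further: 0% = vehicle wells of infected cells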
phage Ecoli inh – E. coli growth loss with phage present | AID 651602 | 360,000 tested, 0.26% active | growth absorbance | inhibition, % at 11.9 µM; in the data active means inhibition above about 11%
AddAB confirm – confirmation screen: growth loss of phage-infected E. coli expressing H. pylori AddAB | AID 488942 | 880 tested, 64% active | shares compounds with AddAB inh | E. coli V3065 expressing H. pylori AddAB, T4 phage, OD; T4 phage with gene 2 nonsense mutations | inhibition, % at 11.9 µM;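 active means mean inhibition above a set limit taken from the earlier primary screen, cut at about 13% in these data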;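 further: higher means less bacterial growth since AddAB block lets phage replicate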
RecBCD counter – reduces growth of phage-infected RecBCD+ E. coli, AddAB inhibitor counter-screen | 880 tested, 73% active | AID 488955 | inhibition, % at 11.9 µM | shares compounds with AddAB inh | E. coli V66 + mutant T4 phage, OD growth;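 active means mean inhibition above the mean of solvent-only control wells plus 3 SD, cut at about 4% in these data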;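 further: optical density read after an 18 h incubation at 37 °C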
bact viab count – counter-screen for AddAB inhibitors: inhibitors of bacterial viability; AID 488956; absorbance (AddAB counterscreen); shares compounds with AddAB inh; inhibition, % at 11.9 µM; 880 tested, 35% active; in the data active means inhibition above about 25%
Numbers without * were called inactive; ? = inconclusive; / = no result shown. In the library only some 0.5% were active in any assay of this set; here they are far more common.

SMILES	E coli growth-1	E coli growth-2	Tat transport	AddAB inh	phage Ecoli inh	AddAB confirm	RecBCD counter	bact viab count
COc1ccc(Cl)cc1CN1CCOCC1	-0.2	0.662	6.1	3.0	-2.5	/	/	/
O=C(Cn1c(=O)oc2cc(S(=O)(=O)N3CCCCCC3)ccc21)NC1CCCCCCC1	-1.1	0.786	-15.4	-2.5	1.8	/	/	/
COc1ccc2c(c1OC)C(=O)OC2C1c2c(cc3c(c2OC)OCO3)CCN1C (centres undefined)	-2.7	0.688	7.6	-3.8	2.9	/	/	/
Nc1nonc1C(=O)NCCN=Cc1cc(Cc2ccccc2)cc(Br)c1O	6.6	0.592	?	18.5*	/	19.5*	8.8*	9.0
CCOc1ccc(N(CC(=O)Nc2ccc(F)c(F)c2)S(=O)(=O)c2c(C)noc2C)cc1	1.3	0.671	1.0	5.4	3.0	/	/	/
NC(=O)c1c(NC(=O)c2ccc([N+](=O)[O-])o2)sc2c1CCCC2	18.4*	0.641	2.9	23.1*	9.2	97.7*	8.8*	28.4*
COc1ccc(C2C3C(=O)N(C(C)(C)C)C(=O)C3[C@]3(CC(C)C)C(=O)N(c4ccccc4)C(=O)N23)cc1 (some centres undefined)	/	0.676	/	/	/	/	/	/
C=CCNC(=S)N1CCN(c2ncc3c(=O)c(C(=O)O)cn(CC)c3n2)CC1	11.3*	0.458*	6.9	19.6*	2.7	89.2*	2.6	25.9*
FC(F)(F)c1ccc(C2C3CN(Cc4ccc(-c5ccccc5)cc4)C(c4ccccc4)C34CC2(c2ccccc2)C4)cc1 (centres undefined)	/	0.708	/	/	/	/	/	/
CC(C(O)c1ccccc1)N(C)C(=O)C(N)Cc1ccccc1 (centres undefined)	/	0.694	/	/	/	/	/	/
CC1CCN(C(=O)c2[nH]cnc2C(=O)NC(CCCCNC(=O)OC(C)(C)C)C(=O)OC(C)(C)C)CC1 (centres undefined)	/	0.657	/	/	/	/	/	/
S=C(NCc1ccccc1Cl)Nc1ccccc1Cl	3.2	0.652	1.5	8.8	3.5	/	/	/
CC(C)(C)N1C(=O)C2C(c3ccc(Br)cc3)N3C(=O)N(c4cccc(F)c4)C(=O)[C@@]3(Cc3ccccc3)C2C1=O (some centres undefined)	/	0.702	/	/	/	/	/	/
CCn1cc(C(=O)O)c(=O)c2cnc(N3CCN(C(=S)Nc4ccccc4Cl)CC3)nc21	83.7*	0.537	-6.0	97.1*	0.1	97.5*	-0.4	32.5*
COc1cnc(-c2ccccn2)nc1Sc1ccccc1	0.0	0.688	-3.0	14.2*	3.9	3.2	1.8	-2.1
COc1ccccc1-[n+]1c(C)cc(/C=C2\Sc3ccccc3N2C)cc1C	19.4*	0.356*	-7.4	22.9*	13.3*	33.3*	17.6*	29.7*
C=CCN1C(=O)[C@@H]2Cc3c([nH]c4ccccc34)C(c3cc(OC)c(OC)c(OC)c3)N2C1=S (some centres undefined)	-2.2	0.69	-5.9	-0.9	6.0	/	/	/
Cc1ccc(S(=O)(=O)N2C(c3cccs3)CC=C(C(=O)O)C2c2ccccc2)cc1 (centres undefined)	/	0.671	/	/	/	/	/	/
CCCCC1COCCS(=O)(=O)N1Cc1cccc(F)c1 (centres undefined)	/	0.689	/	/	/	/	/	/
CC(NC(=O)CN1CCOCC1)c1ccc(F)cc1 (centres undefined)	15.9*	0.65	-5.1	14.7*	0.7	2.5	0.0	-1.7
Cc1cccc2cc(C#N)c(N3CCOCC3)nc12	-0.8	0.671	-3.3	2.7	1.7	/	/	/
CC(Sc1ccsc1[N+](=O)[O-])C(=O)NCc1ccco1 (centres undefined)	7.2	0.693	-4.4	14.3*	5.6	23.0*	1.9	10.7
Cc1cc(C)nc(SCc2ccc(C(=O)N/N=C/c3cccc(O)c3O)cc2)n1	6.9	/	7.7	12.4*	4.9	-0.5	5.0*	-2.9
COC(=O)C(Cc1ccc(O)cc1)NC(=O)Cn1ccc(NC(=O)OCc2ccccc2)nc1=O (centres undefined)	/	0.69	/	/	/	/	/	/
Cn1cc(S(=O)(=O)N2CCOCC2)cc1C(=O)Nc1ccc(Cl)cc1	-0.3	0.722	-1.0	1.3	2.1	/	/	/
SMILES	E coli growth-1	E coli growth-2	Tat transport	AddAB inh	phage Ecoli inh	AddAB confirm	RecBCD counter	bact viab count
O=c1[nH]c(/C(=N\O)c2ccccc2)no1	18.2*	/	-31.5	16.4*	10.3	24.5*	4.3*	21.1
Cc1c(OC(C)C(=O)NCC(O)c2ccccc2)ccc2c3c(c(=O)oc12)CCC3 (centres undefined)	28.2*	0.683	2.4	33.9*	0.9	-5.8	-0.5	-2.6
Nc1[nH]c(=O)ncc1-c1ccc([N+](=O)[O-])cc1	/	/	/	/	3.5	/	/	/
O=C(COC(=O)C1CCN(S(=O)(=O)c2ccc3c(c2)OCCO3)CC1)NC1CCS(=O)(=O)C1 (centres undefined)	9.8*	0.678	-3.1	26.0*	0.2	-5.7	-2.3	-5.2
C=C1CC(O)C2C(C)C(=O)OC2C2C1CC(O)C2C (centres undefined)	/	0.695	/	/	/	/	/	/
CCOC(=O)c1cccc(NC(=S)N2CCN(c3ncc4c(=O)c(C(=O)O)cn(CC)c4n3)CC2)c1	5.7	0.684	9.1	6.6	4.7	/	/	/
CC(C)CC(NC(=O)c1nc[nH]c1C(=O)NC(CC(C)C)C(=O)OC(C)(C)C)C(=O)OC(C)(C)C (centres undefined)	/	0.64	/	/	/	/	/	/
Cc1cc(C(=O)N/N=C/c2cccs2)n[nH]1	1.1	/	0.6	4.1	3.3	/	/	/
CC1c2cccc(O)c2C(=O)C2C(=O)C3(O)C(=O)C(C(N)=O)C(=O)C(N(C)C)C3C(O)C21 (centres undefined)	/	0.068*	/	/	/	/	/	/
CNCC1Oc2c(NC(=O)C3CC3)cccc2C(=O)N(C(C)CO)CC1C (centres undefined)	/	0.706	/	/	/	/	/	/
CC[n+]1c(/C=C/c2c[nH]c3ccccc23)ccc2cc(C)ccc21	/	0.463*	-2.0	/	-0.8	/	/	/
Oc1ccc(N=Nc2ccccc2-c2nn[nH]n2)c(O)c1	15.1*	0.601	-3.4	14.4*	7.4	8.4	6.7*	1.1
CN1CCc2cc3c(c4c2[C@H]1[C@H](O)c1ccccc1-4)OCO3	7.5	/	6.3	12.8*	1.1	27.3*	-0.6	5.6
NC(=O)C1(NC(=O)C2CC3(CC(c4cccc(NC(=O)C5CCC(=O)N5)c4)=NO3)CN2C(=O)Cc2ccc(Cl)cc2)CC1 (centres undefined)	/	0.729	/	/	/	/	/	/
Cn1c(-c2ccccc2)cc(=O)cc1-c1ccccc1	/	/	/	/	1.6	/	/	/
C#Cc1ccc(C2C=C(C(=O)OCC=C)OC(OCCCCO)C2)cc1 (centres undefined)	/	0.649	/	/	/	/	/	/
C[C@H]1c2cccc(O)c2C(O)=C2C(=O)[C@]3(O)C(O)=C(C(N)=O)C(=O)[C@@H](N(C)C)C3[C@@H](O)C21 (some centres undefined)	100.2*	/	146.4*	99.0*	101.4*	99.3*	98.5*	99.5*
N#Cc1c(NC(=O)c2ccc([N+](=O)[O-])o2)sc2c1CCC2	10.9*	0.538	0.8	16.0*	4.6	64.0*	7.3*	18.6
CCOC(=O)N/N=C\c1ccc([N+](=O)[O-])o1	26.1*	/	?	30.7*	6.2	97.5*	13.2*	29.0*

Screening data from PubChem.
